Reference: PubChem BioAssay (Tox21)
“And” between values parts separate entries of the source, which are not always exact repeats. Identical values can stand only once. Results filed as inconclusive are left out. The source made the active and inactive calls. Unless noted, calls come from the whole dose curve; as a rule, active = well fitted curve in the direction sought with a large enough effect in the repeat runs; inconclusive = weak or mixed curves; inactive = no such curve, though single readings can be large; an effect the other way counts as inactive or inconclusive.

Columns and labels:
[1] = qHTS assay for small molecules that induce genotoxicity in human embryonic kidney cells expressing luciferase-tagged ATAD5 (AID 651632); note: nearly all actives have a fitted effect of over 15% in size; note: potency is the fitted concentration of half-maximal effect
Procedure, shortened: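 Cells were seeded at 2,000 per well, dosed with compound, and incubated 16 hr at 37C in 5% CO2. Luciferase activity was then quantified after a 30 min room-temperature incubation with Amplite.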

[2] = qHTS assay for small molecules that induce genotoxicity in human embryonic kidney cells expressing luciferase-tagged ATAD5 - cell viability (AID 651634; calls by dose curve; note: nearly all actives have a fitted effect of over 25% in size; note: potency is the fitted concentration of half-maximal effect)
Procedure, shortened: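 Cells (HEK293T, luciferase-tagged ATAD5) are seeded at 2,000 per well, dosed with compound or DMSO vehicle, and incubated 15.5 hr at 37C and 5% CO2. CellTiter-Fluor is added for 30 min before fluorescence is measured.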

[3] = qHTS assay for small molecule disruptors of the mitochondrial membrane potential - cell viability (AID 720634; calls by dose curve; note: nearly all actives have a fitted effect of over 20% in size; note: potency is the fitted concentration of half-maximal effect)
Procedure, shortened: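 Cytotoxicity was measured by ATP quantitation in HepG2 wells that had first been treated with compound for 1 hr and stained with m-MPI dye; CellTiter-Glo incubation was 30 min at room temperature.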

[4] = qHTS assay for small molecule disruptors of the mitochondrial membrane potential (AID 720635); note: potency is the fitted concentration of half-maximal effect
Procedure, shortened: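 HepG2 cells (2,000/well) attached overnight at 37C, then took compound for 1 hr at 37C, 5% CO2. Mito-MPS dye was added for 30 min; fluorescence was read at 490/535 nm (monomers) and 540/590 nm (aggregates).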

[5] = qHTS assay to test for compound auto fluorescence at 590 nm (red) in HepG2 cells (AID 720674)
Procedure, shortened: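 Intrinsic compound fluorescence in the red window (Ex/Em 540/590 nm) is measured in attached HepG2 cells exposed for 1 hr, DMSO vehicle as baseline, benchmarked to Rose Bengal sodium.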

[6] = qHTS assay to test for compound auto fluorescence at 535 nm (green) in HepG2 cells (AID 720675); note: potency is the fitted concentration of half-maximal effect
[7] = qHTS assay to test for compound auto fluorescence at 460 nm (blue) in HEK293 cells (AID 720678)
Procedure, shortened: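 Blue read-out at excitation 405 nm and emission 460 nm follows overnight compound exposure of HEK293 cells at 37C in 5% CO2. Activity is given as auto fluorescence equivalency to triamterene.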

[8] = qHTS assay to test for compound auto fluorescence at 590 nm (red) in HEK293 cells (AID 720679)
Procedure, shortened: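 Red channel, Ex/Em 540/590nm; signal expressed as equivalency to Rose Bengal sodium. HEK293, 2,000 cells/well, 10% dialyzed FBS; 23 nL compound pinned after 4-5 hr attachment; overnight 37C/5% CO2 before reading.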

[9] = qHTS assay for small molecule agonists of the p53 signaling pathway - cell viability (AID 651633; calls by dose curve; note: nearly all actives have a fitted effect of over 30% in size; note: potency is the fitted concentration of half-maximal effect)
Procedure, shortened: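 p53RE-bla cells, seeded at 4,000 per well and rested 5 h at 37 C/5% CO2, received compounds in DMSO for 16 h at 37 C. CellTiter-Glo was then added, and luminescence was read after 30 min at room temperature to gauge cytotoxicity.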
% is set by controls: 0 for no effect and ±100 for the full control effect.

CCN(Cc1cccnc1)C(=O)c1cccc(Cl)c1[C@]1(C)C(=O)N(Cc2ccc(OC)cc2OC)c2ccc(Cl)cc21
active: Potency [2] 9.05 µM | Potency [4] 8.07 µM
inactive: Potency [1] | Potency [3] | Potency [5] | Potency [6] | Potency [7] | Potency [8]

CCOc1nc2cccc(C(=O)OC(C)OC(=O)OC3CCCCC3)c2n1Cc1ccc(-c2ccccc2-c2nn[nH]n2)cc1 (centres undefined)
active: Potency [9] 12.2 µM | Potency [4] 13.7 µM
inactive: Potency [1] | Potency [5] | Potency [6] | Potency [7] | Potency [8]

NC(=NCCCCCCN=C(N)/N=C(\N)Nc1ccc(Cl)cc1)/N=C(\N)Nc1ccc(Cl)cc1
active: Potency [9] 38.2 µM [middle of 4 runs]
inactive: Potency [1] | Potency [3] | Potency [5] | Potency [6] | Potency [7] | Potency [8]

O=Cc1cc(O)ccc1Br
inactive: Potency [1] | Potency [2] | Potency [3] | Potency [5] | Potency [6] | Potency [7] | Potency [8]
active: Potency [4] 62 µM

O=c1[nH]sc2ccccc12
active: Potency [4] 27.3 µM
inactive: Potency [1] | Potency [2] | Potency [3] | Potency [5] | Potency [6] | Potency [7] | Potency [8]

C[C@@H](NCCCc1cccc(C(F)(F)F)c1)c1cccc2ccccc12
active: Potency [2] 26.6 µM | Potency [3] 26.6 µM
inactive: Potency [1] | Potency [5] | Potency [6] | Potency [7] | Potency [8]

C/C=C1/C(=O)C[C@H]2[C@@H]3CCC4=CC(=O)CC[C@]4(C)[C@H]3CC[C@]12C
inactive: Potency [1] | Potency [2] | Potency [3] | Potency [4] | Potency [5] | Potency [6] | Potency [7] | Potency [8]

O=C(Nc1cccc([N+](=O)[O-])c1)c1cc2ccccc2cc1O
active: Potency [9] 3.86 µM | Potency [4] 0.154 µM
inactive: Potency [1] | Potency [5] | Potency [6] | Potency [7] | Potency [8]

CCN(CCC#N)c1ccc(N=Nc2c(Cl)cc([N+](=O)[O-])cc2Cl)cc1
inactive: Potency [1] | Potency [5] | Potency [6] | Potency [7] | Potency [8]
active: Potency [2] 54.5 µM | Potency [3] 19.3 µM

Oc1ccc2cc(SSc3ccc4cc(O)ccc4c3)ccc2c1
inactive: Potency [1] | Potency [9] | Potency [3] | Potency [5] | Potency [6] | Potency [7] | Potency [8]
active: Potency [4] 38.6 µM and 24.3 µM

O=S1(=O)CC(Cl)(Cl)C(Cl)(Cl)C1
active: Potency [1] 4.86 µM | Potency [2] 24.3 µM | Potency [3] 15.4 µM | Potency [4] 12.2 µM
inactive: Potency [5] | Potency [6] | Potency [7] | Potency [8]

CSc1ccc(/C=C2/C(C)=C(CC(=O)O)c3cc(F)ccc32)cc1
active: Potency [9] 26.6 µM
inactive: Potency [1] | Potency [3] | Potency [5] | Potency [6] | Potency [7] | Potency [8]

Nc1ccc(N)c2ccccc12
active: Potency [2] 15.3 µM | Potency [3] 13.7 µM | Potency [4] 0.153 µM | Potency [6] 8.91 µM
inactive: Potency [1] | Potency [5] | Potency [7] | Potency [8]

CCCCCCCC/C=C/CCCCCCCC1=NCCN1CCO
active: Potency [9] 43.3 µM | Potency [3] 54.5 µM | Potency [4] 54.5 µM
inactive: Potency [1] | Potency [5] | Potency [6] | Potency [7] | Potency [8]

CCCC(c1cc(C(C)(C)C)c(O)cc1C)c1cc(C(C)(C)C)c(O)cc1C
inactive: Potency [1] | Potency [5] | Potency [6] | Potency [7] | Potency [8]
active: Potency [2] 31 µM | Potency [3] 39 µM | Potency [4] 3.9 µM

Fc1ccc([C@@H]2CCNC[C@H]2COc2ccc3c(c2)OCO3)cc1
active: Potency [9] 33.5 µM
inactive: Potency [1] | Potency [3] | Potency [5] | Potency [6] | Potency [7] | Potency [8]

NNc1nc(-c2ccc([N+](=O)[O-])cc2)cs1
inactive: Potency [1] | Potency [5] | Potency [6] | Potency [7] | Potency [8]
active: Potency [2] 24.3 µM | Potency [3] 17.2 µM | Potency [4] 1.37 µM

CCCCCCCCCOC(=O)c1ccc(O)cc1
active: Potency [9] 60.3 µM | Potency [4] 4.27 µM
inactive: Potency [1] | Potency [5] | Potency [6] | Potency [7] | Potency [8]

CCC(Cl)C(Cl)C(Cl)CC(Cl)C(Cl)C(C)Cl (centres undefined)
inactive: Potency [1] | Potency [2] | Potency [3] | Potency [5] | Potency [6] | Potency [7] | Potency [8]
active: Potency [4] 24.3 µM

CC(C)OC(=O)c1cc2c(OCC(O)CNC(C)(C)C)cccc2[nH]1 (centres undefined)
inactive: Potency [1] | Potency [2] | Potency [3] | Potency [4] | Potency [5] | Potency [6] | Potency [7] | Potency [8]

CN(C/C=C/C#CC(C)(C)C)Cc1cccc2ccccc12
inactive: Potency [1] | Potency [2] | Potency [3] | Potency [4] | Potency [5] | Potency [6] | Potency [7] | Potency [8]

CCCCCCCCCCCCCCCC[N+](C)(C)CCN(Cc1ccc(OC)cc1)c1ncccn1
active: Potency [4] 11.4 µM
inactive: Potency [1] | Potency [2] | Potency [3] | fluorescence, relative to Rose Bengal [5] 0.0174% [at 18.6 µM] | fluorescence, % of fluorescein control [6] -0.0711% [at 18.6 µM] | fluorescence, % of triamterene [7] 0.0413% [at 18.6 µM] | fluorescence, % of fluorescent control [8] -0.0306% [at 18.6 µM]

C[n+]1ccn(Cc2ccccc2)c1
inactive: Potency [1] | Potency [2] | Potency [3] | Potency [4] | Potency [5] | Potency [6] | Potency [7] | Potency [8]

CCCC(C)c1ccccc1O (centres undefined)
active: Potency [4] 30.6 µM
inactive: Potency [1] | Potency [2] | Potency [3] | Potency [5] | Potency [6] | Potency [7] | Potency [8]

CN(C)c1ccc(SC#N)cc1
inactive: Potency [1] | Potency [2] | Potency [3] | Potency [5] | Potency [6] | Potency [7] | Potency [8]

Cc1[nH]nc2c1N=C(c1ccccc1Cl)c1cc([N+](=O)[O-])ccc1N2
inactive: Potency [3] | Potency [5] | Potency [6] | Potency [7] | Potency [8]
active: Potency [1] 1.93 µM | Potency [2] 30.6 µM | Potency [4] 3.06 µM

O=c1cccccc1O
inactive: Potency [1] | Potency [2] | Potency [3] | Potency [5] | Potency [6] | Potency [7] | Potency [8]
active: Potency [4] 3.93 µM

CC/C(=C(\c1ccc(O)cc1)c1ccc(OCCN(C)C)cc1)c1ccccc1
inactive: Potency [1] | Potency [5] | Potency [6] | Potency [7] | Potency [8]
active: Potency [2] 61.3 µM | Potency [3] 68.7 µM | Potency [4] 24.4 µM

CCCCc1oc2ccc(NS(C)(=O)=O)cc2c1C(=O)c1ccc(OCCCN(CCCC)CCCC)cc1
inactive: Potency [1] | Potency [5] | Potency [6] | Potency [7] | Potency [8]
active: Potency [2] 26.6 µM | Potency [3] 29.8 µM | Potency [4] 9.44 µM

NNc1nc(-c2ccccc2)cs1
active: Potency [2] 4.99 µM | Potency [4] 1.58 µM
inactive: Potency [1] | Potency [3] | Potency [5] | Potency [6] | Potency [7] | Potency [8]

C1CCCC1
inactive: Potency [1] | Potency [2] | Potency [3] | Potency [4] | Potency [5] | Potency [6] | Potency [7] | Potency [8]

c1cc(C(c2ccc(OCC3CO3)cc2)c2ccc(OCC3CO3)cc2)ccc1OCC1CO1 (centres undefined)
inactive: Potency [1] | Potency [9] | Potency [5] | Potency [6] | Potency [7] | Potency [8]

CCCCCCCCCCCCCCCC(=O)OC[C@H](O)[C@H]1OC(=O)C(O)=C1O
inactive: Potency [1] | Potency [2] | Potency [3] | Potency [4] | Potency [5] | Potency [6] | Potency [7] | Potency [8]

OCCN1CCN(CC/C=C2/c3ccccc3Sc3ccc(C(F)(F)F)cc32)CC1
inactive: Potency [1] | Potency [5] | Potency [6] | Potency [7] | Potency [8]
active: Potency [9] 29.8 µM

Cc1c(C)c2c(c(C)c1OC(=O)CCC(=O)O)CC[C@@](C)(CCC[C@H](C)CCC[C@H](C)CCCC(C)C)O2
inactive: Potency [1] | Potency [9] | Potency [3] | Potency [5] | Potency [6] | Potency [7] | Potency [8]

CCCCCCCCCCCCc1ccc(O)cc1
inactive: Potency [1] | Potency [3] | Potency [5] | Potency [6] | Potency [7] | Potency [8]
active: Potency [9] 24.3 µM | Potency [4] 2.73 µM
